PI4K2A inh: inhibitors of human PI4K2A; Q9BTU6; purified PI4K2A, ADP-Glo luminescence, 1 h; active compounds read low; activity change, negative = inhibition, % at 76.9 µM; actives 0.13% (n = 420,000); in the data active = activity change below about -50%; inconclusive = mostly about -30% to -49%;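 note: -100% = wells without enzyme as full effect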
Target sequence (Q9BTU6 whole entry, looked up): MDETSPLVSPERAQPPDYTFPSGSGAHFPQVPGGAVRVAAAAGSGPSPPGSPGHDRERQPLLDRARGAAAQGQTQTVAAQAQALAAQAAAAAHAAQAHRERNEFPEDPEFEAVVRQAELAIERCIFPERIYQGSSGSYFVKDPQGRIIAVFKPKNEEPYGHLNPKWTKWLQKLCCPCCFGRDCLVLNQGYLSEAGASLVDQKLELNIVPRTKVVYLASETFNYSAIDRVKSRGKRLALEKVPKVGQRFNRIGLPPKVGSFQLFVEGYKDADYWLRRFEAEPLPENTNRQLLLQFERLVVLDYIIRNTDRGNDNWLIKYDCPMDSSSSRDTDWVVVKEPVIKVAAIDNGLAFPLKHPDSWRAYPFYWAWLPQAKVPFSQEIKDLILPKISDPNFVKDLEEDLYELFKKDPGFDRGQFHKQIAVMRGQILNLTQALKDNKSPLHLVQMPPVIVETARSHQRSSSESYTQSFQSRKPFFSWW
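In this quantitative HTS, ADP production by PI4K2A was quantified luminescently after 1 h at ambient temperature; 100 microM adenosine served as plate-quality control.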
GLS inhibitor: inhibitors of human glutaminase (GLS); actives 0.21% (n = 410,000); GLS enzymatic activity, qHTS titration; Potency, µM (titrated, usually from 45.5 µM), for inactives: at the top dose activity change, negative = inhibition, actives largely listed as inhibitors; O94925; note: potency is the fitted concentration of half-maximal effect
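Compounds were pin-transferred onto hKGA, after which L-glutamine (1 mM solution) and a detection mix of glutamate oxidase, HRP and Amplex Red were added. Initial and 30 min RT fluorescence reads were collected.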
VDR inhibitor: inhibitors of human vitamin D receptor | P11473 | VDR-SRC2-3 peptide fluorescence polarization, 2 h | Potency, µM, inactives show max response, negative = inhibition, usual class: inhibitors | actives 0.93% (n = 400,000); note: potency is the fitted concentration of half-maximal effect
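Measured by FP: displacement of SRC2-3 coactivator peptide from VDR by library compounds, following a two-hour ambient incubation.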
PLK1 PBD inh: inhibitors of human PLK1 polo-box domain binding; Plk1 PBD binding of FITC phosphopeptide, fluorescence polarization; Potency, µM, inactives show max response, negative = inhibition, most hits filed as inhibitors; P53350; actives 2.8% (n = 360,000); note: potency is the fitted concentration of half-maximal effect; series mostly up to about 57 µM; nearly all actives have a fitted effect of over 65% in size
GCN5L2 inh: blocks human GCN5L2 histone acetyltransferase; GCN5L2 HAT assay, ThioGlo1 CoA-SH fluorescence; AID 504327; Q92830; Potency, µM (highest dose often 58.9 µM), for inactives: at the top dose activity change, negative = inhibition, actives largely listed as inhibitors; actives 0.21% (n = 390,000); note: potency is the fitted concentration of half-maximal effect
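Titration-based screen in which CoA formation is detected via maleimide probe ThioGlo1 (50uM) turning fluorescent on thiol reaction; substrates H3(1-25) 75uM and acetyl-CoA 70uM, GCN5L2 20nM, 20 min incubation at room temperature.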
* = called active by the depositor. An excerpt weighted towards active compounds, which were near 3.1% of everything screened. Unless noted, calls come from the whole dose curve; as a rule, active = well fitted curve in the direction sought with a large enough effect; inconclusive = small, poorly fitted or top-dose-only effect, or another doubt; inactive = no such curve, though single readings can be large; an effect the other way counts as inactive or inconclusive. Unless noted, % is set by controls: 0 for no effect and ±100 for the full control effect.

For CC(/C=C1\SC(=S)N(C(C(=O)O)C(C)C)C1=O)=C\c1ccccc1 (stereo unspecified) the results were PI4K2A inh 0, GLS inhibitor 0%, VDR inhibitor inconclusive, PLK1 PBD inh 24µM* and GCN5L2 inh -24%.
Screening COc1cc(C(=S)N2CCOCC2)ccc1OC(=O)c1ccccc1C returned PI4K2A inh 1, GLS inhibitor 0%, VDR inhibitor 3%, PLK1 PBD inh -22% and GCN5L2 inh -5%.
For COc1ccc(C2CC(=O)N3CN(c4ccc(C)c(Cl)c4)CSC3=C2C#N)cc1 (stereo unspecified) the results were PI4K2A inh -6, GLS inhibitor 17%, VDR inhibitor 32µM*, PLK1 PBD inh 24µM* and GCN5L2 inh 28µM*.
O=C(NNC(=S)NC1CCCCC1)c1sc2ccccc2c1Cl was read as PI4K2A inh 4, GLS inhibitor 23%, VDR inhibitor -20%, PLK1 PBD inh 21µM* and GCN5L2 inh -8%.
For CC(=O)c1cccc([N+](=O)[O-])c1 the results were PI4K2A inh -4, GLS inhibitor -2%, VDR inhibitor -8%, PLK1 PBD inh -8% and GCN5L2 inh -2%.
Screening CC(/C=C1\SC(=S)N(CCCC(=O)Nc2ccc(C(=O)O)c(O)c2)C1=O)=C\c1ccccc1 returned PI4K2A inh -3, GLS inhibitor 30%, VDR inhibitor inconclusive, PLK1 PBD inh 27µM* and GCN5L2 inh 28%.
`O=C(C1CCCN(Cc2cccc(Cl)c2)C1)N1CCCCC1` (stereo unspecified) gave PI4K2A inh 0, GLS inhibitor 43%, VDR inhibitor inconclusive, PLK1 PBD inh 19µM* and GCN5L2 inh 9%.
Screening COc1ccc(CCNC(=O)CCn2cccc2)cc1OC returned PI4K2A inh 3, GLS inhibitor 6%, VDR inhibitor 11%, PLK1 PBD inh -1% and GCN5L2 inh 0%.
Cn1c(=O)c([N+](=O)[O-])c(-n2cnc3ccccc32)c2ccccc21 was read as PI4K2A inh -2, GLS inhibitor 5%, VDR inhibitor 20µM*, PLK1 PBD inh -11% and GCN5L2 inh 2%.
For COc1ccc(CNC(=O)CCNC(=O)N2CCn3c2nc2ccccc23)cc1 the results were PI4K2A inh 0, GLS inhibitor 19%, VDR inhibitor -20%, PLK1 PBD inh 24µM* and GCN5L2 inh -5%.
For COc1ccc(/C=C/C(=O)N(CC(C)C)CC(C)C)cc1Br the results were PI4K2A inh -5, GLS inhibitor 14%, VDR inhibitor -10%, PLK1 PBD inh -5% and GCN5L2 inh -7%.
`COc1ccc(CC(=O)OCn2nnc3ccccc3c2=O)cc1OC` gave PI4K2A inh -2, GLS inhibitor -12%, VDR inhibitor 1%, PLK1 PBD inh -2% and GCN5L2 inh -23%.
Cc1ccc(C(=O)N/C(=C\c2ccc(-c3ccccc3[N+](=O)[O-])o2)C(=O)NCCCN2CCOCC2)cc1 was read as PI4K2A inh 0, GLS inhibitor 12%, VDR inhibitor inconclusive, PLK1 PBD inh 27µM* and GCN5L2 inh -23%.
`Cc1noc(C)c1-c1cc(NC2CCNCC2)ncn1` gave VDR inhibitor -6% and GCN5L2 inh -5%.
`Cc1ccc(CNC(=O)c2ccc([N+](=O)[O-])o2)cc1` gave PI4K2A inh 5, GLS inhibitor 5%, VDR inhibitor -11%, PLK1 PBD inh -1% and GCN5L2 inh -20%.
COc1ccc(CN(C)CC(=O)Nc2ccc(SC(F)F)cc2)cc1OC was read as PI4K2A inh 3, GLS inhibitor 2%, VDR inhibitor -19%, PLK1 PBD inh 27µM* and GCN5L2 inh -5%.
For COCCCNC(=O)Cn1cc(C(C)=O)c2ccccc21 the results were PI4K2A inh 2, GLS inhibitor 1%, VDR inhibitor 0%, PLK1 PBD inh -5% and GCN5L2 inh -2%.
Screening CNC(=S)NCCc1cc2c(OC)ccc(OC)c2[nH]c1=O returned PI4K2A inh 2, GLS inhibitor 31%, VDR inhibitor inconclusive, PLK1 PBD inh 19µM* and GCN5L2 inh -5%.
COc1ccc2[nH]cc(CCNc3nc(-c4cccnc4)nc4ccccc34)c2c1 was read as VDR inhibitor -15% and GCN5L2 inh -16%.
For CCCCCCCCCCCCCCCCC(C(=O)O)C(O)(CC(=O)O)C(=O)O (stereo unspecified) the results were PI4K2A inh -7, GLS inhibitor -5%, VDR inhibitor 10µM* and GCN5L2 inh 1.1µM*.
COC(=O)c1cccc(Cn2ccc3ccc(-c4ccc5ccn(Cc6cccc(C(=O)OC)c6)c5c4)cc32)c1 was read as PI4K2A inh -6.
For Cc1ncc(CO)c(/C=N/NC(=S)Nc2ccc(Cl)c(Cl)c2)c1O the results were PI4K2A inh -8, GLS inhibitor -8%, VDR inhibitor inconclusive, PLK1 PBD inh 27µM* and GCN5L2 inh -20%.
`Cn1ccc(=S)c2ccccc21` gave PI4K2A inh -9, GLS inhibitor -25%, VDR inhibitor -15%, PLK1 PBD inh 12µM* and GCN5L2 inh -16%.
Screening CC(C)(CNC(=O)c1cccc(S(=O)(=O)Nc2ccc(SC(F)F)cc2)c1)N1CCOCC1 returned PI4K2A inh -16, GLS inhibitor 17%, VDR inhibitor -24% and PLK1 PBD inh 13µM*.
`Cc1nc2ccc(S(=O)(=O)N(C)CC(=O)Nc3ccc(Br)c(C)c3)cc2s1` gave PI4K2A inh 4, GLS inhibitor -6%, VDR inhibitor 1% and GCN5L2 inh 3%.

Bioassay records as filed in PubChem BioAssay.
